Bim-Mcl-1: inhibitors of Bim peptide binding to Mcl-1, primary screen, biochemical, bead-based flow cytometry, multiplex. Induced myeloid leukemia cell differentiation protein Mcl-1 (Homo sapiens), Q07820. 190,000 compounds, 0.1% hits. inhibition, % at 10 µM. Bim peptide-Mcl-1 binding; in the data active means inhibition above about 40%;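 further: 0% = no compound tracer wells and 100% = peptide blocker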
Target sequence (Q07820 whole entry, looked up): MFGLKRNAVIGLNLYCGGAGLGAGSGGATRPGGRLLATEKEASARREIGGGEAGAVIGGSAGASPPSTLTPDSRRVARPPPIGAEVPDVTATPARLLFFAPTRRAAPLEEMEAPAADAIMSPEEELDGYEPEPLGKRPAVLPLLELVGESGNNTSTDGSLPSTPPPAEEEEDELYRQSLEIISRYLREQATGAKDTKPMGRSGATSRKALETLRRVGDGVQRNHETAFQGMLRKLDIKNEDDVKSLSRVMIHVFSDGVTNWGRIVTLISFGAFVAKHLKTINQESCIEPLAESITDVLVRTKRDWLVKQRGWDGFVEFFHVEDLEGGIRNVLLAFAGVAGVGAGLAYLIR
Mcl1 Bid PPI: Mcl-1/Bid binding inhibitors, primary screen, biochemical, TR-FRET, 1536-well. TR-FRET Mcl-1/Bid-Dy647 peptide binding. 220,000 compounds, 0.97% hits. Induced myeloid leukemia cell differentiation protein Mcl-1 (Homo sapiens), Q07820. inhibition, % at 21.7 µM. AID 1021, 2008;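 active means compounds that cut the binding signal by more than half at the single screening dose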;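 further: His-tagged Mcl-1 with europium anti-His antibody binding Bid BH3 peptide; 0% = Mcl-1 plus peptide wells and 100% = peptide-only wells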
Mcl1-Noxa inh: Mcl-1/Noxa binding inhibitors, primary screen, biochemical, TR-FRET, 1536-well. Induced myeloid leukemia cell differentiation protein Mcl-1 (Homo sapiens), Q07820. TR-FRET Mcl-1/Noxa peptide binding, 2 h. inhibition, % at 21.7 µM. 220,000 compounds, 1.5% hits. AID 1022, 2008;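 active means compounds that cut the protein-peptide binding signal by more than 50% relative to plate controls in a single-dose test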;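 further: His-tagged Mcl-1 with rhodamine Noxa BH3 peptide and terbium anti-His antibody; 0% = Mcl-1 plus Noxa peptide wells and 100% = peptide-only wells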
MCL1 BIM primary: inhibitors of MCL1 binding to BIM-BH3, primary screen, biochemical, fluorescence polarization; GST-MCL1 / FITC-Bim-BH3 fluorescence polarization; AID 2057, 2009; Induced myeloid leukemia cell differentiation protein Mcl-1 (Homo sapiens), Q07820; inhibition, % at 10.9 µM; 320,000 compounds, 0.68% hits;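 active means inhibition above the mean inhibition of all tested compounds plus 3 SD, set per campaign, cut at about 40% in these data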;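 further: 0% = DMSO wells and 100% = unlabeled Bim-BH3 peptide control; higher means more loss of mP so more displacement of Bim peptide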
Active calls of the source: *; . = no result shown. A selection: hits, their analogues and other compounds. The true share with any hit is near 2%.

SMILES	Bim-Mcl-1	Mcl1 Bid PPI	Mcl1-Noxa inh	MCL1 BIM primary
COc1cc(/C=C2\SC(=Nc3ccccc3)N(CCc3c[nH]c4ccccc34)C2=O)ccc1OC(C)C(=O)O (stereo unspecified)	0	-6	51*	10
Cc1ccc(-c2cc(C(=O)Nc3ccc(S(=O)(=O)Nc4ncccn4)cc3)[nH]n2)c(O)c1C	.	-5	56*	3
O=C(C1CCCN(Cc2ccccc2Br)C1)N1CCCCC1 (stereo unspecified)	-4	59*	-22	9
CCn1nc([N+](=O)[O-])c2c(-c3nc4ccccc4o3)c(N)n(CCCOC)c2c1=O	1	27	52*	34
O=C1NCCCC2c3c(cc(Br)c(O)c3Br)OC12N1CCOCC1 (stereo unspecified)	-2	-22	62*	-3
NS(=O)(=O)c1cc(C(=O)N=Nc2c(O)[nH]c3ccccc23)ccc1Cl	.	-1	51*	8
COc1cc(OC)c(NC(=O)Cc2cccs2)cc1Cl	.	.	.	1
O=c1c(Cl)c(N/N=C/c2ccc(Br)cc2)cnn1-c1ccccc1	-3	63*	52*	-1
CCc1ccc2nc(NC(=O)c3ccc(N4C(=O)CCC4=O)cc3)sc2c1	.	-28	-46	-7
CCCN(CCC)C(C(=O)Nc1cccc(OC)c1)c1ccccc1 (stereo unspecified)	-1	95*	-12	-5
COc1ccccc1NS(=O)(=O)c1cccc(NC(=O)C2CC(=O)N(Cc3ccccc3)C2)c1 (stereo unspecified)	1	88*	12	0
OCC[C@H]1C[C@@H](O)[C@H](O)[C@]2(Cc3ccccc3CCO2)O1	.	.	.	13
Cc1ccccc1NC(=O)CSc1nnc(NC(=O)c2ccco2)s1	.	.	.	7
Nc1cc(=O)[nH]c(SCC(=O)N2CCCc3ccccc32)n1	2	-20	-16	1
Cc1ccc(S(=O)(=O)N(C)C)cc1NC(=O)COC(=O)c1ccc2c(c1)OCCO2	-4	4	14	0
Cn1c(=O)c2sccc2n2c(CCCC(=O)NCc3ccco3)nnc12	.	.	.	3
Cc1ccc(/C=C2\Oc3c(ccc(O)c3CN3CCN(C)CC3)C2=O)cc1	0	0	-13	42*
COc1ccc(NC(=S)Nc2ccc3snnc3c2)cc1	-3	-53	15	9
O=C(CS(=O)(=O)c1ccccc1)Nc1cccnc1	3	-7	-6	0
CC(/C=C/c1ccco1)=N\NC(=O)c1cc(C)[nH]n1	-3	-5	78*	18
COC(=O)C1=CN(CC2CCCO2)C=C(C(=O)OC)C1c1ccsc1 (stereo unspecified)	0	96*	0	5
O=C(COC(=O)Cn1cnc2ccccc21)Nc1cc2c(cc1Cl)C(=O)c1ccccc1C2=O	0	0	54*	14
O=C(O)c1cccc2c1C(=O)c1ccc(-c3ccc(Cl)c(C(F)(F)F)c3)cc1S2(=O)=O	.	.	.	5
CC(C)(C)c1ccc(OCCC(=O)OCC(=O)Nc2ccc(N3CCOCC3)cc2)cc1	.	.	.	-3
S=c1[nH]nc(-c2cccc(Cl)c2)n1CCN1CCCCC1	-2	95*	-3	-7
SMILES	Bim-Mcl-1	Mcl1 Bid PPI	Mcl1-Noxa inh	MCL1 BIM primary
O=C1c2cccnc2C(Nc2ccc(Br)cc2)N1Cc1cccs1 (stereo unspecified)	1	62*	28	0
CCOC(=O)c1c(C)oc2c1c(C(c1cccnc1)N1CCOCC1)c(O)c1ccccc12 (stereo unspecified)	-5	69*	101*	10
O=C(Nc1ccccc1)C1CCN(C(=O)c2ccc([N+](=O)[O-])cc2)CC1	3	-15	0	7
O=c1cc(/N=C/c2coc3c(ccc4ccccc43)c2=O)[nH]c(=S)[nH]1	-14	-85	74*	22
Cc1cccc([C@@H]2[C@@H]3C(=O)N(Cc4ccccc4)C(=O)[C@@H]3[C@]3(Cc4ccc(Cl)cc4)C(=O)N(c4ccc(Br)cc4)C(=O)N23)c1	.	.	.	-8
O=C(Nc1nccs1)c1cc(-c2ccco2)nc2ccccc12	-8	-88	81*	23
COc1ccc(N2CCN(C(=O)c3ccc(CSc4ccccc4)cc3)CC2)cc1	-2	-17	96*	-1
O=S(=O)(c1ccc2c(c1)CCCN2)N1CCCC1	.	.	.	11
CCOC(=O)C1=C(C)NC2=C(C(=O)CC(C)(C)C2)C1c1ccc(O)c(OCC)c1 (stereo unspecified)	.	-136	1	3
CCOc1ccc(-c2nnc(-c3ccccc3)o2)cc1	0	-13	1	2
Cn1cc(C(=O)N/N=C/c2ccc([N+](=O)[O-])cc2)c2ccccc21	.	38	75*	0
Cc1ccc(C)c(N2CCN(C(=O)c3cc4ccccn4n3)CC2)c1	-4	-9	-2	44*
O=C1N/C(=N\N=C\c2cccnc2)SC1Cc1ccc(SC(F)F)cc1 (stereo unspecified)	-2	-11	-34	6
CSc1ccc(CN2CCC(C(=O)NCc3ccc(C)cc3)CC2)cc1	0	50*	29	-7
COC(=O)C(Cc1csc2ccc(Cl)cc12)NC(=O)c1ccc(Cl)cc1 (stereo unspecified)	.	82*	45	9
CCOC(=O)C1=C(C)NC2=C(C(=O)CC(C)(C)C2)C1c1ccc2c(c1)CCCN2C (stereo unspecified)	-6	-2	94*	-1
COc1ccc(S(=O)(=O)N2CCOCC2)cc1NC(=O)COc1ncnc2ccccc12	0	0	4	-5
Cc1cc2ccccc2n2c(SCC(=O)NCc3cccs3)nnc12	5	7	67*	8
CN(C(=O)c1coc(=O)c2ccccc12)c1ccc(Br)cc1	-1	-29	-5	0
O=[N+]([O-])C(/C=C(/Cl)[N+](=O)[O-])=C(N1CCCCC1)N1CCCCC1	.	-59	-4	-43
CCC1(C)NC(=O)N(CC(=O)Nc2sc3c(c2C(=O)OC)CCCCC3)C1=O (stereo unspecified)	-3	-20	8	-5
COc1nc(C)nc(NC(=O)NS(=O)(=O)c2ccc(C)cc2)n1	-5	-12	65*	-4
Cc1ccc(S(=O)(=O)NN2C(=O)/C(=C/c3ccccn3)SC2=S)cc1	0	-48	5	13
Oc1ccccc1CNc1ccc(OC(F)(F)F)cc1	0	-78	57*	-5
COc1ccc(CN=Cc2[nH]c3ccc(Br)c(Cl)c3c2O)cc1	5	-132	10	-70
SMILES	Bim-Mcl-1	Mcl1 Bid PPI	Mcl1-Noxa inh	MCL1 BIM primary
COC(=O)COc1coc(CN2CCN(c3cccc(Cl)c3)CC2)cc1=O	.	.	.	2
CNC(=O)c1cc(C(=O)c2ccc(F)cc2C(F)(F)F)c[nH]1	.	.	.	2
Cc1ccc2nc3c(cc2c1)c(NC(=O)C(C)(C)C)nn3CC(C)C	.	.	.	-4
CSc1nc2ccc3nc(NC(=O)c4cccs4)sc3c2s1	-15	66*	30	8
C/C(=N\NC(=O)c1ccc(O)cc1)c1ccc2c(c1)Nc1ccccc1S2	-3	-21	50	-7
CCCCc1nnc2c(N(C)S(=O)(=O)c3ccccc3)nc3ccccc3n12	.	55*	19	-1
Cc1ccc(C(C)C)cc1NC(=O)Nc1ccc([N+](=O)[O-])cc1	.	85*	18	-4
